The source made the active and inactive calls.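 How the source made its calls: active means inhibition above about 23% in any of six single-dose repeats (limit read from the data); inactive means the rest.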
Molecular target: Intestinal-type alkaline phosphatase (Homo sapiens) (UniProt P09923)
Assay: human IAP inhibitors, confirmation, biochemical, luminescence, single concentration, uHTS hits (AID 434927);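 further: plate controls were DMSO wells with enzyme for no effect and wells lacking enzyme for full effect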
Details: purified human IAP, CDP-Star luminescence, 30 min; at 8.3 µM; active compounds read high

Intestinal-type alkaline phosphatase (Homo sapiens), sequence (P09923 whole entry, looked up): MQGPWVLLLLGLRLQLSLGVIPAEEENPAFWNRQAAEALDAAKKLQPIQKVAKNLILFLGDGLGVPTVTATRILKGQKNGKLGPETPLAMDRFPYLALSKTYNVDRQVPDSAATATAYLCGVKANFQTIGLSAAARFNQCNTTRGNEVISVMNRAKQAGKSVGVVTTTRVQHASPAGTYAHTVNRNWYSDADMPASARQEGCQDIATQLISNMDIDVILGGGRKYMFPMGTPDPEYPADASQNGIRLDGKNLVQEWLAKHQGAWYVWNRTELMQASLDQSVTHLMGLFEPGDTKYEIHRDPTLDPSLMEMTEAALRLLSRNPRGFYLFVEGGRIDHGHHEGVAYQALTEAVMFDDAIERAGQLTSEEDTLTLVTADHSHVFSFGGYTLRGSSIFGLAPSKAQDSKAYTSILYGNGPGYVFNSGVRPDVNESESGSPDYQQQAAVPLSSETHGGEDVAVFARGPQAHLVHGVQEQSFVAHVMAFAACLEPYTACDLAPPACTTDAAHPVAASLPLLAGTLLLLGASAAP

inhibition, active:
CC(=O)N1CCOc2ccc(S(=O)(=O)N3CCCC(C)C3)cc21 (stereo not drawn) 54%, CCn1c2ccccc2c2cc(NC(=O)c3coc(=O)c(Br)c3)ccc21 39.2%, COc1ccccc1CCNC(=O)C1CCN(c2nnc(C)c3c(C)n(-c4ccc(C)cc4)nc23)CC1 30.8%

Reference: PubChem BioAssay AID434927 (Sanford-Burnham Center for Chemical Genomics, 2010)
